# Test system: LXRb homodimer (NR concentration 270 nM)
# Test: PBM binding z-score (relative to random genomic background probes); higher = stronger binding; sequences stand for … in GC…GCGATTGACAGCGTAGAATGAAGG
# Summary of the method: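 On custom Agilent 4×180K arrays, double-stranded probes with 34-nt variable regions carried direct-repeat seeds, single-nucleotide variants, half-site ablations or random human genomic background. Ligand-free nuclear receptor dimers were applied for 1 h, and binding was read with antibodies against each partner (one per run). Binding z-scores come from regression-normalized fluorescence, with the random background probes as reference.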
row,Sequence,PBM binding z-score
1,AGAATCAGGTTATTAAGATCAGGGAATTGCGGTC,0.697
2,TCGAGTAGGTTAGGGGTATTCAGAATGGCGTCGA,-0.0483
3,CCTACTGGGCCCTTCAGAGGTCATTGATCATATG,0.134
4,GAGACTGGGGCAAAGCAGGTTACCATAAGGTTGG,-0.382
5,CCCACTGGGCCACGAAAGGTCATTGATTCAGTGA,0.369
6,CCAGACAGGTGAGAAGGTCACTCAGCCTCGATTA,-0.075
7,ATCGAAAGCTCGTGAGGTGAGTATACAGAAAGGC,-0.682
8,TCTAGTTGGTCAAAGGTCACACATTCGAAATGCG,1.75
9,TAGCGTAGGTCAGATCGGGCCAGTATACGCTATA,-0.55
10,TCTGGTAGATCAAAGGTTAAGAAAGCCGAAGCCT,-0.305
11,CGTCCAAGGTCAAGGTCAGTCAAAGAGACTCGAA,1.09
12,TCATATAGGTAAAGGTGAAAGTCGAACGATATGA,-0.112
13,ACAGACAGGTGAGTGAAGGCAACTCAGCTGGACG,-0.607
14,AGAATGAGGTTATTAAGCTCAGGGAATTGCGGTC,-0.299
15,CGTCCAAGGTAAGCAGGTCAGTGAAAGCGACGTG,-1.12
16,ACTAGTTTGTCAGCTGAGGTCACACACAATTCGG,1.33
17,TCTTGTAGATCAGCAGGTTCAGAAAGCTGGCCAA,-0.738
18,ACAGACAGGTGAGTGAAGGAAACTCAGCTGGACG,-0.646
19,TCTTGTAGATCAAAAGAGGTTAAGAAAGTGCGCT,-0.239
20,TTACCGAGGTGAAGGTCGTTGATCCCTCTGTAGA,-0.388

row,Sequence,PBM binding z-score
1,CCGAGTAGGTTATGAGGCATTCAGGCAACGGTGA,-0.156
2,CGAACTAGGTCATGCAGGACAGTGAATACATTGA,-0.2
3,CGTCCAAGGTGAGAGAGGTCAGTGAATGCCGAGT,-0.732
4,ACACGGAGGACAAAGGTCAGAGCTACGCCAGTGA,0.366
5,AGTCAAAGTTCGTCTAGGTAACGTAAGATATGCT,-0.0526
6,AAAACAGGGTCACTAGGCCAGAGTAGGTACGAAT,0.509
7,ACAGACAGGTGAGTGAAGGTAATTCAGCTGGACG,-0.576
8,ATCTCTAGGTAACCAAGTTCAATGAATGCCGAAC,1.25
9,GGAACGAGGGCAAGTTGATAGCGGAGTTTGATGG,-0.525
10,ACCATTAGTTGAGACGAGGGCAACCGATAGGTTG,-0.155
11,ATATGTAGGTTATCGGTTCATTCAGTTTGCGCAT,1.17
12,AGAATGAGGTTAAGAACAGGGAAACAGAATACAT,0.264
13,TCTCGGAGGCCACGAAAGGTCAGAGCTCGACATC,-0.386
14,TCTAGTTGGTCAAAGGTCATACACTCGAAATGCG,2.02
15,CTAACTAGGTCAAGGACAGTGAATCTCCGCACGC,0.129
16,TTGCCTAGGTCAGATCGGGCCAGTATACGCTATA,-0.831
17,ACTACTTGGTCAGCTGAGGTCACACACAATTCGG,1.27
18,CGTCCAAGGTCAGCAAGTCAGTGAAAGCGACGTG,-0.381
19,CCTTTCGGGTCACGAGGTTATAGCACGACGAGCG,0.882
20,CGTCAAAATTCAACTAAGGTAACGTAAAGCACGC,0.0502

# Source: the supplement of paper PMC6555819
